Source: PubChem BioAssay AID1159580 (chemical genetic matrix, 2015)
The campaign covered roughly 5,500 compounds. About 2,000 (36%) were called active. About 18% were inconclusive and are not listed. Cut-off read from the data, not from the text of the source: active = normalized growth mostly below about 0.91 (no sharp cut-off); inconclusive = no clear call, values can overlap the other calls; inactive = mostly above about 0.92. Some of the results follow.

Experiment: chemical genetic growth profiling, strain panel (AID 1159580);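 note: tested at 20 µM; growth read once vehicle control cultures reached saturation at 30 °C; 1 = growth at the plate median or of vehicle wells; lower values mean less growth of the strain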
Details: growth OD

Measured: normalized growth

Clc1ccc(C(OCCN2CCCCC2)c2ccccc2)cc1 (centres undefined)
inactive: S. cerevisiae deletion strains, locus YJR043C, strain POL32, active compounds read low 1.02 | S. cerevisiae deletion strains, locus YJR075W, strain HOC1, active compounds read low 0.948 | S. cerevisiae deletion strains, locus YKL009W, strain mrt4, active compounds read low 0.996 | S. cerevisiae deletion strains, locus YKL068W, active compounds read low 1 | S. cerevisiae deletion strains, locus YKL085W, strain MDH1 (second series), active compounds read low 0.997 | S. cerevisiae deletion strains, locus YKL085W, strain MDH1, active compounds read low 0.997 | S. cerevisiae deletion strains, locus YKL160W, strain elf1, active compounds read low 1.02 | S. cerevisiae deletion strains, locus YKL190W, strain CNB1, active compounds read low 1.01 | S. cerevisiae deletion strains, locus YKR001C, strain vps1, active compounds read low 0.994 | S. cerevisiae deletion strains, locus YKR026C, strain gcn3, active compounds read low 1.02 | S. cerevisiae deletion strains, locus YKR091W, strain srl3, active compounds read low 1.02 | S. cerevisiae deletion strains, locus YLL001W, strain dnm1, active compounds read low 1.02 | S. cerevisiae deletion strains, locus YLL026W, active compounds read low 1.02 | S. cerevisiae deletion strains, locus YLL041C, strain sdh2, active compounds read low 1.01 | S. cerevisiae deletion strains, locus YLR027C, strain aat2, active compounds read low 1.02 | S. cerevisiae deletion strains, locus YLR039C, strain RIC1, active compounds read low 1.26 | S. cerevisiae deletion strains, locus YLR058C, strain SHM2, active compounds read low 1 | S. cerevisiae deletion strains, locus YLR102C, strain apc9, active compounds read low 0.999 | S. cerevisiae deletion strains, locus YLR221C, strain rsa3, active compounds read low 1.01 | S. cerevisiae deletion strains, locus YLR258W, strain gsy2, active compounds read low 1.02 | S. cerevisiae deletion strains, locus YLR262C, strain YPT6 (second series), active compounds read low 1.07 | S. cerevisiae deletion strains, locus YLR262C, strain YPT6, active compounds read low 1.27 | S. cerevisiae deletion strains, locus YLR268W, strain sec22, active compounds read low 0.96 | S. cerevisiae deletion strains, locus YLR320W, strain mms22, active compounds read low 1.01 | S. cerevisiae deletion strains, locus YLR330W, strain CHS5, active compounds read low 1.01 | S. cerevisiae deletion strains, locus YLR342W, strain FKS1 (second series), active compounds read low 0.907 | S. cerevisiae deletion strains, locus YLR342W, strain FKS1, active compounds read low 1.04 | S. cerevisiae deletion strains, locus YLR357W, strain rsc2, active compounds read low 1.02 | S. cerevisiae deletion strains, locus YLR370C, strain arc18, active compounds read low 1 | S. cerevisiae deletion strains, locus YLR371W, strain rom2, active compounds read low 1.01 | S. cerevisiae deletion strains, locus YLR384C, strain iki3, active compounds read low 1.01 | S. cerevisiae deletion strains, locus YLR418C, strain cdc73, active compounds read low 0.852 | S. cerevisiae deletion strains, locus YML016C, strain PPZ1, active compounds read low 0.999 | S. cerevisiae deletion strains, locus YML032C, strain rad52, active compounds read low 0.979 | S. cerevisiae deletion strains, locus YML120C, strain ndi1, active compounds read low 1.01 | S. cerevisiae deletion strains, locus YML124C, strain tub3, active compounds read low 1.01 | S. cerevisiae deletion strains, locus YMR058W, strain fet3, active compounds read low 1.02 | S. cerevisiae deletion strains, locus YMR078C, strain ctf18, active compounds read low 1 | S. cerevisiae deletion strains, locus YMR125W, strain sto1, active compounds read low 1.03 | S. cerevisiae deletion strains, locus YMR129W, active compounds read low 1.03 | S. cerevisiae deletion strains, locus YMR205C, strain PFK2, active compounds read low 1.01 | S. cerevisiae deletion strains, locus YMR223W, strain ubp8, active compounds read low 0.987 | S. cerevisiae deletion strains, locus YMR231W, strain pep5, active compounds read low 1.02 | S. cerevisiae deletion strains, locus YMR263W, strain SAP30, active compounds read low 0.977 | S. cerevisiae deletion strains, locus YMR307W, strain GAS1, active compounds read low 1.12 | S. cerevisiae deletion strains, locus YNL067W, strain RPL9B, active compounds read low 0.98 | S. cerevisiae deletion strains, locus YNL071W, strain lat1, active compounds read low 1.02 | S. cerevisiae deletion strains, locus YNL128W, strain TEP1, active compounds read low 0.955 | S. cerevisiae deletion strains, locus YNL153C, strain GIM3, active compounds read low 0.971 | S. cerevisiae deletion strains, locus YNL209W, strain ssb2, active compounds read low 1.03 | S. cerevisiae deletion strains, locus YNL233W, strain BNI4, active compounds read low 0.986 | S. cerevisiae deletion strains, locus YNL248C, strain rpa49, active compounds read low 1.03 | S. cerevisiae deletion strains, locus YNL250W, strain rad50, active compounds read low 0.991 | S. cerevisiae deletion strains, locus YNL271C, strain bni1, active compounds read low 0.997 | S. cerevisiae deletion strains, locus YNL298W, strain CLA4, active compounds read low 1 | S. cerevisiae deletion strains, locus YNL307C, strain MCK1, active compounds read low 0.992 | S. cerevisiae deletion strains, locus YNL322C, strain KRE1 (second series), active compounds read low 1.03 | S. cerevisiae deletion strains, locus YNL322C, strain KRE1, active compounds read low 1.01 | S. cerevisiae deletion strains, locus YNR049C, strain mso1, active compounds read low 0.999 | S. cerevisiae deletion strains, locus YNR052C, strain pop2, active compounds read low 0.965 | S. cerevisiae deletion strains, locus YOL006C, strain TOP1, active compounds read low 0.592 | S. cerevisiae deletion strains, locus YOL012C, strain htz1 0.731 | S. cerevisiae deletion strains, locus YOL147C, strain pex11, active compounds read low 0.997 | S. cerevisiae deletion strains, locus YOR001W, strain rrp6, active compounds read low 1.02 | S. cerevisiae deletion strains, locus YOR061W, strain CKA2, active compounds read low 1 | S. cerevisiae deletion strains, locus YOR069W, strain VPS5, active compounds read low 0.997 | S. cerevisiae deletion strains, locus YOR070C, strain gyp1, active compounds read low 1.03 | S. cerevisiae deletion strains, locus YOR080W, strain dia2, active compounds read low 1.02 | S. cerevisiae deletion strains, locus YOR083W, strain WHI5, active compounds read low 1.02 | S. cerevisiae deletion strains, locus YOR106W, strain vam3, active compounds read low 1.01 | S. cerevisiae deletion strains, locus YOR136W, strain idh2, active compounds read low 1 | S. cerevisiae deletion strains, locus YOR144C, strain elg1, active compounds read low 1 | S. cerevisiae deletion strains, locus YOR184W, strain ser1, active compounds read low 1.04 | S. cerevisiae deletion strains, locus YOR265W, strain rbl2, active compounds read low 1.01 | S. cerevisiae deletion strains, locus YOR270C, strain vph1, active compounds read low 0.797 | S. cerevisiae deletion strains, locus YOR290C, strain snf2, active compounds read low 1.01 | S. cerevisiae deletion strains, locus YOR316C, strain cot1, active compounds read low 1 | S. cerevisiae deletion strains, locus YPL051W, strain arl3, active compounds read low 1.01 | S. cerevisiae deletion strains, locus YPL055C, strain LGE1, active compounds read low 0.958 | S. cerevisiae deletion strains, locus YPL078C, strain atp4, active compounds read low 1.02 | S. cerevisiae deletion strains, locus YPL106C, strain sse1, active compounds read low 1.02 | S. cerevisiae deletion strains, locus YPL240C, strain hsp82, active compounds read low 1.01 | S. cerevisiae deletion strains, locus YPL241C, strain CIN2, active compounds read low 1 | S. cerevisiae deletion strains, locus YPR119W, strain clb2, active compounds read low 1 | S. cerevisiae deletion strains, locus YPR141C, strain kar3, active compounds read low 0.993 | S. cerevisiae deletion strains, locus YPR163C, strain tif3, active compounds read low 0.981 | S. cerevisiae deletion strains, locus YPR167C, strain met16, active compounds read low 1 | S. cerevisiae deletion strains, strain wtn01, active compounds read low 0.974 | S. cerevisiae strains, strain wild type, active compounds read low 0.988
